Sampled rows, rich in hits. Any-hit rate of the full collection: about 0.93%.
TRb-SRC2 inh – disrupts binding of human TR beta to SRC2 | P10828 | TRbeta-SRC2 peptide binding, fluorescence polarization; receptor liganded with 1 µM T3 | Potency, µM (doses to about 106 µM), inactives show at the top dose activity change, negative = inhibition, usual class: inhibitors | 280,000 compounds, 0.065% hits | AID 1469; active = well fitted inhibition curve with a large enough effect; inconclusive = small, poorly fitted or top-dose-only effect, or effect the other way;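 note: potency is the fitted concentration of half-maximal effect; plate controls were bound peptide for no effect and peptide without receptor for full effect; nearly all actives have a fitted effect of over 50% in size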
Target sequence (P10828 whole entry, looked up): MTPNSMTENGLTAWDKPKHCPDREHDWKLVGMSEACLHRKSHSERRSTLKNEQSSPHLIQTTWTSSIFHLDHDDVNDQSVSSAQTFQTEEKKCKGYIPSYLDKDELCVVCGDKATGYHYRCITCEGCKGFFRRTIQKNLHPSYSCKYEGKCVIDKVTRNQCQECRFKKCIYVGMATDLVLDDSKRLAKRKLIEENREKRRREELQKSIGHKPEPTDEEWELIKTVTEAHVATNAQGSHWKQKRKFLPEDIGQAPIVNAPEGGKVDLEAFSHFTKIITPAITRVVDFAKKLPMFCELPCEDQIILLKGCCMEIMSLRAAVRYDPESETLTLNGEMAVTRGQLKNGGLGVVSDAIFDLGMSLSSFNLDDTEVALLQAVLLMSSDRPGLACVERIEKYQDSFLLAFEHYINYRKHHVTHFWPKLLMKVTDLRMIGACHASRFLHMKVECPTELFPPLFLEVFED
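Fluorescence polarization of 20 nM Texas Red SRC2 peptide with 0.6 uM human TRb ligand-binding domain, in Tris buffer with 1uM T3 and 5% DMSO. Incubated 5 hr ambient; normalized to unbound and bound controls.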
Coupling enz – counter-screen for Giardia aldolase inhibitors: coupling enzyme system | activity change, negative = inhibition, % at 58.2 µM, hits read low | 290,000 compounds, 0.67% hits | coupling enzyme system counterscreen, AmpLite Red fluorescence; in the data active = activity change below about -30%
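Final compound at 57.5 uM, incubated 10 min at RT with coupling enzyme reagent (glyceraldehyde-3-phosphate), then 20 min with substrate and AmpLite Red detection. Fluorescence read at 525/598 nm; tests interference with the coupling assay, not aldolase inhibition.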
TexasRed fluor – alters Texas Red total fluorescence, flagging assay interference. TRb/SRC2 Texas Red total fluorescence interference. Potency, µM (titrated, usually from 106 µM), inactives show top-dose fluorescence change, negative = quenching. 280,000 compounds, 0.29% hits. AID 1479; active = well fitted curve in either direction with a large enough effect; inconclusive = small, poorly fitted or top-dose-only effect; note: potency is the fitted concentration of half-maximal effect
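Flags fluorescent or light-absorbing compounds by total fluorescence, S + 2P, at 555 nm excitation and 632 nm emission. Mixture: 20 nM Texas Red SRC2 peptide, 0.6 uM human TRb LBD, 1 uM T3, 5% DMSO; compound exposure 5 h at ambient temperature.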
GoLoco inh red – inhibitors of human Gai1-RGS12 GoLoco interaction (red fluorophore); Gai1:RGS12 GoLoco peptide FP, rhodamine, 10 min; Potency, µM (highest dose often 61.6 µM), without a hit: top-dose activity, negative = inhibition, most hits filed as inhibitors; 230,000 compounds, 0.44% hits; AID 880; active = well fitted inhibition curve with a large enough effect, not every such curve was filed as active; inactive = no such curve, though single readings can be large or run the other way; note: potency is the fitted concentration of half-maximal effect; nearly all actives have a fitted effect of over 30% in size
Numbers without * were called inactive; ? = inconclusive; · = not tested or not shown; [ ] = remark or other dose. Unless noted, % is set by controls: 0 for no effect and ±100 for the full control effect.

SMILES	TRb-SRC2 inh	Coupling enz	TexasRed fluor	GoLoco inh red
Cc1oc2ncn(CC(C)C)c(=O)c2c1C(=O)N1CCN(c2cccc(C(F)(F)F)c2)CC1	1.1%	·	0.4%	·
CN(C)c1nc(NS(=O)(=O)c2ccc(Cl)cc2)nc(N(C)C)n1	3.5%	-32.4*	3.2%	-2.4%
CCN(CC)c1ccc(NC(=O)C(NS(=O)(=O)c2cccs2)C(C)C)c(C)c1 (configuration not stated)	-18.2%[53 µM]	·	4.47µM*[quencher]	·
CCOC(=O)C1CCN(C2=C(NS(=O)(=O)c3ccc(Cl)cc3)C(=O)c3ccccc3C2=O)CC1	0.8%	-21.6	-0.9%	7.0%
O=C(Nc1ccccc1C(=O)N/N=C/c1ccc(F)cc1)c1ccccc1Br	0.8%	-32.5*	-0.2%	17.3%
Cc1nc2c(-c3ccccc3)c(C)[nH]n2c(=O)c1Cc1ccccc1	6.1%	0.4	-0.4%	6.0%
Cc1cccc(Cc2c(C)nc3c(-c4ccccc4)c(C)[nH]n3c2=O)c1	-5.6%	·	8.91µM*[quencher]	·
COC(=O)CC1[C@@]2(C)C[C@@]34OC5(C)OC6(CC[C@@]7(C)C(c8ccoc8)OC(=O)C(C(C)=O)C7[C@]6(O5)C(O)[C@@]3(O)C2O)[C@]14C (some centres not stated)	-7.3%	0.5	-0.8%	8.3%
CCCCC(CC)COC(=O)CS (configuration not stated)	6.5%[201 µM]	·	-0.2%[201 µM]	·
CC(=O)Nc1ccc(S(=O)(=O)NC2=C(N3CCN(Cc4ccccc4)CC3)C(=O)c3ccccc3C2=O)cc1	-3.8%	-43.9*	-1.3%	3.5%
Cc1ccc(NS(=O)(=O)c2cc(N)ccc2Cl)c(C)c1	-1.0%	-32.7*	-3.1%	2.3%
Cc1ccc(Cl)cc1NC(=O)COCc1cc(-c2ccco2)on1	-10.9%	·	?	·
COC(=O)c1ccc(NC(=O)C(=O)NCCc2csc(-c3ccc(C(F)(F)F)cc3)n2)cc1	-6.2%	·	3.3%	·
CC#CC(=O)Nc1cc2c(Nc3ccc(F)c(Cl)c3)ncnc2cn1	7.4%	-44.1*	2.6%	·
COc1ccc(Cl)cc1NC(=O)N1CCC(CN2CCc3ccccc3C2)CC1	-26.3%	·	56.2µM*[quencher]	·
CC(=O)OCCn1c2nc(=O)[nH]c(=O)c-2nc2cc(C)c(C)cc21	-7.3%	-19.5	-6.0%	14.1µM*
Cc1cc(S(=O)(=O)Nc2cccc([N+](=O)[O-])c2)c(C)s1	·	0.3	·	·
CC(CNc1nc2ccccc2c2nc(-c3ccccc3)nn12)c1ccccc1 (configuration not stated)	-29.8%[53 µM]	·	-78.3%[53 µM]	·
COc1ccccc1CNC(=O)CSc1ccc(C)cc1	11.6%	-30.2*	3.1%	18.1%
O=C(COC(=O)c1ccc(O)cc1)Nc1ccc(N2CCCCC2)cc1	-9.2%	-1.2	-4.3%	-17.9%
Cc1ncc(CO)c2c1Oc1nc(-c3ccc(F)cc3)nc(SCC(=O)N3CCCCC3)c1C2	6.3%	·	-1.8%	·
COc1ccc(N=Cc2[nH]c3ccccc3c2O)cc1	4.7%	-38.0*	-2.1%	14.5%
COCCCNc1c2c3c(cccc3[nH]c1=O)C(=O)c1ccccc1-2	?	-19.4	?	4.47µM*
CCc1ccc(/C(C)=N\Nc2ccc([N+](=O)[O-])cc2)cc1	-0.6%	-0.9	1.7%	26.2%
Cc1c(OC(=O)c2ccc([N+](=O)[O-])cc2)c2c(c[n+]1C)COC(C)(C)OC2	-10.8%	-5.6	-1.0%	12.6µM*
SMILES	TRb-SRC2 inh	Coupling enz	TexasRed fluor	GoLoco inh red
O=C(c1ccc2c3c(cccc13)CC2)C1CCCN(Cc2cccnc2)C1 (configuration not stated)	1.0%	-0.6	-0.9%	5.3%
CC(=O)OC1CCC2(C)C(=CCC3C2CCC2(C)C3C[C@@H]3O[C@]32C(C)=O)C1 (some centres not stated)	0.3%	0.5	-0.4%	3.3%
Cn1c(=O)c2[nH]c(COCc3nc4c([nH]3)c(=O)n(C)c(=O)n4C)nc2n(C)c1=O	·	·	·	1.8%[14.2 µM]
CN(C)CCN(Cc1ccc(Cl)cc1)c1ccccn1	3.3%	3.3	1.8%	-4.5%
CCn1c(-c2cccnc2Cl)nc2cc(Cl)c(Cl)cc21	7.2%	1.8	0.0%	10.6%
COC(=O)c1ccc(NC(=O)N2CCC(CN3CCc4ccccc4C3)CC2)cc1	-29.9%	·	112µM*[quencher]	·
CCOc1ccc(N2CC(c3nc4ccccc4n3CCCOc3ccccc3OC)CC2=O)cc1 (configuration not stated)	-6.5%	·	70.8µM*[quencher]	·
O=C(Nc1ccc2c(c1)nc1n2CCN(C2CCCCC2)C1)NC1CCCCC1	-1.2%	-31.8*	-0.4%	8.8%
CCOCCOCCOCC	4.1%[201 µM]	·	1.5%[201 µM]	·

Source: PubChem BioAssay (National Center for Advancing Translational Sciences (NCATS))
